# About 2,000 (36%) of roughly 5,500 compounds were called active. Another 18% or so got no clear call; they are omitted. The list shows a part of the results. A number with no mark means an inactive call. No stated cut-off is given here; in the data, active means normalized growth mostly below about 0.91 (no sharp cut-off); inconclusive means no clear call, values can overlap the other calls; inactive means mostly above about 0.92.
# Experiment: chemical genetic growth profiling, strain panel (AID 1159580);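 further: tested at 20 µM; growth read once vehicle control cultures reached saturation at 30 °C; 1 = growth at the plate median or of vehicle wells; lower values mean less growth of the strain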
# Settings: growth OD
compound,measurement,setting,value
CN(Cc1cc(Br)cc(Br)c1N)C1CCCCC1,normalized growth,"S. cerevisiae deletion strains, locus YKL009W, strain mrt4, hits give low values",1.01
same,normalized growth,"S. cerevisiae deletion strains, locus YKL068W, hits give low values",1.01
same,normalized growth,"S. cerevisiae deletion strains, locus YKL085W, strain MDH1 (second series), hits give low values",1.01
same,normalized growth,"S. cerevisiae deletion strains, locus YKL085W, strain MDH1, hits give low values",1.01
same,normalized growth,"S. cerevisiae deletion strains, locus YKL160W, strain elf1, hits give low values",1
same,normalized growth,"S. cerevisiae deletion strains, locus YKL190W, strain CNB1, hits give low values",1.02
same,normalized growth,"S. cerevisiae deletion strains, locus YKR001C, strain vps1, hits give low values",0.994
same,normalized growth,"S. cerevisiae deletion strains, locus YKR026C, strain gcn3, hits give low values",1.04
same,normalized growth,"S. cerevisiae deletion strains, locus YKR091W, strain srl3, hits give low values",1.03
same,normalized growth,"S. cerevisiae deletion strains, locus YLL001W, strain dnm1, hits give low values",1.03
same,normalized growth,"S. cerevisiae deletion strains, locus YLL026W, hits give low values",1.03
same,normalized growth,"S. cerevisiae deletion strains, locus YLL041C, strain sdh2, hits give low values",1.05
same,normalized growth,"S. cerevisiae deletion strains, locus YLR027C, strain aat2, hits give low values",1.01
same,normalized growth,"S. cerevisiae deletion strains, locus YLR039C, strain RIC1, hits give low values",1.08
same,normalized growth,"S. cerevisiae deletion strains, locus YLR058C, strain SHM2, hits give low values",1.01
same,normalized growth,"S. cerevisiae deletion strains, locus YLR102C, strain apc9, hits give low values",1.02
same,normalized growth,"S. cerevisiae deletion strains, locus YLR113W, strain HOG1, hits give low values",0.947
same,normalized growth,"S. cerevisiae deletion strains, locus YLR221C, strain rsa3, hits give low values",0.997
same,normalized growth,"S. cerevisiae deletion strains, locus YLR258W, strain gsy2, hits give low values",1.03
same,normalized growth,"S. cerevisiae deletion strains, locus YLR262C, strain YPT6 (second series), hits give low values",0.982
same,normalized growth,"S. cerevisiae deletion strains, locus YLR262C, strain YPT6, hits give low values",1.08
same,normalized growth,"S. cerevisiae deletion strains, locus YLR268W, strain sec22, hits give low values",1.01
same,normalized growth,"S. cerevisiae deletion strains, locus YLR320W, strain mms22, hits give low values",0.984
same,normalized growth,"S. cerevisiae deletion strains, locus YLR330W, strain CHS5, hits give low values",1.02
same,normalized growth,"S. cerevisiae deletion strains, locus YLR342W, strain FKS1 (second series), hits give low values",1
same,normalized growth,"S. cerevisiae deletion strains, locus YLR342W, strain FKS1, hits give low values",1.02
same,normalized growth,"S. cerevisiae deletion strains, locus YLR357W, strain rsc2, hits give low values",1.06
same,normalized growth,"S. cerevisiae deletion strains, locus YLR370C, strain arc18, hits give low values",1.04
same,normalized growth,"S. cerevisiae deletion strains, locus YLR371W, strain rom2, hits give low values",1.02
same,normalized growth,"S. cerevisiae deletion strains, locus YLR384C, strain iki3, hits give low values",1.04
same,normalized growth,"S. cerevisiae deletion strains, locus YLR418C, strain cdc73, hits give low values",1.02
same,normalized growth,"S. cerevisiae deletion strains, locus YML016C, strain PPZ1, hits give low values",1.01
same,normalized growth,"S. cerevisiae deletion strains, locus YML032C, strain rad52, hits give low values",0.986
same,normalized growth,"S. cerevisiae deletion strains, locus YML120C, strain ndi1, hits give low values",1.04
same,normalized growth,"S. cerevisiae deletion strains, locus YML124C, strain tub3, hits give low values",1.03
same,normalized growth,"S. cerevisiae deletion strains, locus YMR058W, strain fet3, hits give low values",0.995
same,normalized growth,"S. cerevisiae deletion strains, locus YMR078C, strain ctf18, hits give low values",1.04
same,normalized growth,"S. cerevisiae deletion strains, locus YMR125W, strain sto1, hits give low values",1.06
same,normalized growth,"S. cerevisiae deletion strains, locus YMR129W, hits give low values",1.04
same,normalized growth,"S. cerevisiae deletion strains, locus YMR205C, strain PFK2, hits give low values",1.04
same,normalized growth,"S. cerevisiae deletion strains, locus YMR223W, strain ubp8, hits give low values",1
same,normalized growth,"S. cerevisiae deletion strains, locus YMR231W, strain pep5, hits give low values",1.04
same,normalized growth,"S. cerevisiae deletion strains, locus YMR307W, strain GAS1, hits give low values",1.17
same,normalized growth,"S. cerevisiae deletion strains, locus YNL067W, strain RPL9B, hits give low values",0.966
same,normalized growth,"S. cerevisiae deletion strains, locus YNL071W, strain lat1, hits give low values",1.04
same,normalized growth,"S. cerevisiae deletion strains, locus YNL183C, strain NPR1, hits give low values",0.838
same,normalized growth,"S. cerevisiae deletion strains, locus YNL209W, strain ssb2, hits give low values",1.03
same,normalized growth,"S. cerevisiae deletion strains, locus YNL233W, strain BNI4, hits give low values",1.01
same,normalized growth,"S. cerevisiae deletion strains, locus YNL248C, strain rpa49, hits give low values",1.04
same,normalized growth,"S. cerevisiae deletion strains, locus YNL250W, strain rad50, hits give low values",1.05
same,normalized growth,"S. cerevisiae deletion strains, locus YNL271C, strain bni1, hits give low values",1.02
same,normalized growth,"S. cerevisiae deletion strains, locus YNL298W, strain CLA4, hits give low values",1.03
same,normalized growth,"S. cerevisiae deletion strains, locus YNL307C, strain MCK1, hits give low values",1.01
same,normalized growth,"S. cerevisiae deletion strains, locus YNL322C, strain KRE1 (second series), hits give low values",1.06
same,normalized growth,"S. cerevisiae deletion strains, locus YNL322C, strain KRE1, hits give low values",1.02
same,normalized growth,"S. cerevisiae deletion strains, locus YNR049C, strain mso1, hits give low values",1.02
same,normalized growth,"S. cerevisiae deletion strains, locus YNR052C, strain pop2, hits give low values",1.01
same,normalized growth,"S. cerevisiae deletion strains, locus YOL006C, strain TOP1, hits give low values",0.804
same,normalized growth,"S. cerevisiae deletion strains, locus YOL012C, strain htz1",2.06
same,normalized growth,"S. cerevisiae deletion strains, locus YOL147C, strain pex11, hits give low values",1.03
same,normalized growth,"S. cerevisiae deletion strains, locus YOR001W, strain rrp6, hits give low values",1.01
same,normalized growth,"S. cerevisiae deletion strains, locus YOR061W, strain CKA2, hits give low values",1.01
same,normalized growth,"S. cerevisiae deletion strains, locus YOR069W, strain VPS5, hits give low values",1.02
same,normalized growth,"S. cerevisiae deletion strains, locus YOR070C, strain gyp1, hits give low values",1.03
same,normalized growth,"S. cerevisiae deletion strains, locus YOR080W, strain dia2, hits give low values",1.07
same,normalized growth,"S. cerevisiae deletion strains, locus YOR083W, strain WHI5, hits give low values",0.988
same,normalized growth,"S. cerevisiae deletion strains, locus YOR106W, strain vam3, hits give low values",1.01
same,normalized growth,"S. cerevisiae deletion strains, locus YOR136W, strain idh2, hits give low values",1.01
same,normalized growth,"S. cerevisiae deletion strains, locus YOR144C, strain elg1, hits give low values",1.02
same,normalized growth,"S. cerevisiae deletion strains, locus YOR184W, strain ser1, hits give low values",0.935
same,normalized growth,"S. cerevisiae deletion strains, locus YOR231W, strain MKK1, hits give low values",0.841 (active)
same,normalized growth,"S. cerevisiae deletion strains, locus YOR265W, strain rbl2, hits give low values",1.05
same,normalized growth,"S. cerevisiae deletion strains, locus YOR270C, strain vph1, hits give low values",0.811
same,normalized growth,"S. cerevisiae deletion strains, locus YOR290C, strain snf2, hits give low values",1
same,normalized growth,"S. cerevisiae deletion strains, locus YOR316C, strain cot1, hits give low values",1.02
same,normalized growth,"S. cerevisiae deletion strains, locus YPL051W, strain arl3, hits give low values",0.983
same,normalized growth,"S. cerevisiae deletion strains, locus YPL078C, strain atp4, hits give low values",1.01
same,normalized growth,"S. cerevisiae deletion strains, locus YPL106C, strain sse1, hits give low values",1
same,normalized growth,"S. cerevisiae deletion strains, locus YPL240C, strain hsp82, hits give low values",1.02
same,normalized growth,"S. cerevisiae deletion strains, locus YPL241C, strain CIN2, hits give low values",1.01
same,normalized growth,"S. cerevisiae deletion strains, locus YPL256C, strain CLN2, hits give low values",0.944
same,normalized growth,"S. cerevisiae deletion strains, locus YPR119W, strain clb2, hits give low values",1.01
same,normalized growth,"S. cerevisiae deletion strains, locus YPR141C, strain kar3, hits give low values",1.02
same,normalized growth,"S. cerevisiae deletion strains, locus YPR163C, strain tif3, hits give low values",1.03
same,normalized growth,"S. cerevisiae deletion strains, locus YPR167C, strain met16, hits give low values",1.01
same,normalized growth,"S. cerevisiae deletion strains, strain wtn01, hits give low values",0.995
same,normalized growth,"S. cerevisiae strains, strain wild type, hits give low values",1.01
